Measured values from PubChem BioAssay (NCATS).
Records with an inconclusive call do not appear. A call without a number means that no potency is given here. Unmarked numbers belong to inactive results. Activity calls are given as the source filed them. The call rests on the fitted dose curve; in most records, active means well fitted inhibition curve with a large enough effect; inconclusive means small, poorly fitted or top-dose-only effect; inactive means flat fitted curve, though single readings scatter.

Experiments:
[1] = qHTS profiling for inhibitors of Plasmodium falciparum proliferation (AID 504749); on all read-outs here: nearly all actives have a fitted effect of over 60% in size; conditions: P. falciparum in erythrocytes, SYBR Green DNA, 72 h; for activity, negative = inhibition: at 28.7 µM (top of the series)
Method in brief: (§1)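 Readout was DNA-dye fluorescence from lysed cultures, ex 485/em 535 nm. Parasitized red cells had grown 72 h with compound; data scaled between 0.29 uM artemisinin and DMSO wells and corrected using vehicle-only plates.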

AA1029 = test: as above; conditions: P. falciparum in erythrocytes, SYBR Green DNA, 72 h; series mostly up to 28.7 µM
Method in brief: as §1

AS120 = test: as above; conditions: P. falciparum in erythrocytes, SYBR Green DNA, 72 h; series mostly up to 28.7 µM
Method in brief: as §1

ATS189 = test: as above; conditions: P. falciparum in erythrocytes, SYBR Green DNA, 72 h; series mostly up to 28.7 µM
Method in brief: as §1

ATS95 = test: as above; conditions: P. falciparum in erythrocytes, SYBR Green DNA, 72 h; series mostly up to 28.7 µM
Method in brief: as §1

C2A = test: as above; conditions: P. falciparum in erythrocytes, SYBR Green DNA, 72 h; series mostly up to 28.7 µM
Method in brief: as §1

CP185 = test: as above; conditions: P. falciparum in erythrocytes, SYBR Green DNA, 72 h; series mostly up to 28.7 µM
Method in brief: as §1

CP191 = test: as above; conditions: P. falciparum in erythrocytes, SYBR Green DNA, 72 h; series mostly up to 28.7 µM
Method in brief: as §1

CP192 = test: as above; conditions: P. falciparum in erythrocytes, SYBR Green DNA, 72 h; series mostly up to 28.7 µM
Method in brief: as §1

CP194 = test: as above; conditions: P. falciparum in erythrocytes, SYBR Green DNA, 72 h; series mostly up to 28.7 µM
Method in brief: as §1

3D7 = test: as above; conditions: P. falciparum in erythrocytes, SYBR Green DNA, 72 h; series mostly up to 28.7 µM
Method in brief: as §1

7G8 = test: as above; conditions: P. falciparum in erythrocytes, SYBR Green DNA, 72 h; series mostly up to 28.7 µM
Method in brief: as §1
Potency means the concentration at half of the fitted maximal effect.

With `c1ccc2c(c1)OCC(C1=NCCN1)O2` (configuration not stated) the activity, negative = inhibition ([1]; parasite line A) was -17.7%, the activity, negative = inhibition ([1]; parasite line B) was -17.9% and the Potency (AA1029) was “inactive”. For the same molecule, the Potency (AS120) was “inactive”, the Potency (ATS189) was “inactive” and the Potency (ATS95) was “inactive”. For the same molecule, the Potency (C2A) was “inactive”, the Potency (CP185) was “inactive” and the Potency (CP191) was “inactive”. For the same molecule, the Potency (CP192) was “inactive” and the Potency (CP194) was “inactive”.

In the case of `C#CCOC(C(=O)OCCN(C)C)(c1ccccc1)c1ccccc1`, the activity, negative = inhibition ([1]; parasite line A) is reported as -0.224%, the activity, negative = inhibition ([1]; parasite line B) is reported as 7.7% and the Potency (3D7) is reported as “inactive”. For the same molecule, the Potency (7G8) was 10 µM (active), the Potency (AS120) was “inactive” and the Potency (ATS189) was “inactive”. For the same molecule, the Potency (ATS95) was “inactive”, the Potency (C2A) was “inactive” and the Potency (CP185) was “inactive”. For the same molecule, the Potency (CP191) was “inactive”, the Potency (CP192) was “inactive” and the Potency (CP194) was “inactive”.

With `N#CC(C#N)=Cc1ccc(O)c(O)c1` the activity, negative = inhibition ([1]; parasite line A) was -14.1%, the activity, negative = inhibition ([1]; parasite line B) was -25.8% and the Potency (3D7) was “inactive”. The Potency (7G8) was 8.91 µM (active), the Potency (AA1029) was “inactive” and the Potency (AS120) was “inactive”. The Potency (ATS189) was “inactive”, the Potency (ATS95) was “inactive” and the Potency (C2A) was “inactive”. For the same molecule, the Potency (CP185) was “inactive”, the Potency (CP192) was “inactive” and the Potency (CP194) was “inactive”.

With `c1ccc(C2CC2)c(OCC2=NCCN2)c1` the activity, negative = inhibition ([1]; parasite line A) was 6.76%, the activity, negative = inhibition ([1]; parasite line B) was 4.47% and the Potency (3D7) was “inactive”. The Potency (AA1029) was “inactive”, the Potency (AS120) was “inactive” and the Potency (ATS189) was “inactive”. For the same molecule, the Potency (ATS95) was “inactive”, the Potency (C2A) was “inactive” and the Potency (CP185) was “inactive”. For the same molecule, the Potency (CP191) was “inactive”, the Potency (CP192) was “inactive” and the Potency (CP194) was “inactive”.

With `CCN(CC)CCOC(=O)C(O)(c1ccccc1)c1ccccc1` the activity, negative = inhibition ([1]; parasite line A) was 9.85%, the activity, negative = inhibition ([1]; parasite line B) was -20.6% and the Potency (3D7) was “inactive”. The Potency (7G8) was “inactive”, the Potency (AA1029) was “inactive” and the Potency (AS120) was “inactive”. For the same molecule, the Potency (ATS189) was “inactive”, the Potency (ATS95) was “inactive” and the Potency (C2A) was “inactive”. For the same molecule, the Potency (CP185) was “inactive”, the Potency (CP191) was “inactive” and the Potency (CP192) was “inactive”. The Potency (CP194) was “inactive”.

In the case of `FC(F)(F)c1cccc(C2=CCN(CCc3ccc4ccccc4c3)CC2)c1`, the activity, negative = inhibition ([1]; parasite line A) is reported as -13.7%, the activity, negative = inhibition ([1]; parasite line B) is reported as -28.6% and the Potency (3D7) is reported as “inactive”. For the same molecule, the Potency (7G8) was “inactive”, the Potency (AA1029) was “inactive” and the Potency (AS120) was “inactive”. The Potency (ATS189) was “inactive”, the Potency (ATS95) was “inactive” and the Potency (C2A) was “inactive”. The Potency (CP185) was “inactive”, the Potency (CP192) was “inactive” and the Potency (CP194) was “inactive”.

In the case of `CCC1(C2=NCCN2)Cc2ccccc2O1` (configuration not stated), the activity, negative = inhibition ([1]; parasite line A) is reported as 5.76%, the activity, negative = inhibition ([1]; parasite line B) is reported as 6.35% and the Potency (3D7) is reported as “inactive”. The Potency (AA1029) was 11.2 µM (active), the Potency (ATS189) was 7.94 µM (active) and the Potency (ATS95) was 8.91 µM (active). The Potency (CP185) was 10 µM (active) and the Potency (CP192) was “inactive”.

In the case of `CCN(C(C)=O)c1cccc(-c2ccnc3c(C#N)cnn23)c1`, the activity, negative = inhibition ([1]; parasite line A) is reported as 6.76%, the activity, negative = inhibition ([1]; parasite line B) is reported as 2.02% and the Potency (3D7) is reported as “inactive”. For the same molecule, the Potency (7G8) was “inactive”, the Potency (AA1029) was “inactive” and the Potency (AS120) was “inactive”. For the same molecule, the Potency (ATS189) was “inactive”, the Potency (ATS95) was “inactive” and the Potency (C2A) was “inactive”. For the same molecule, the Potency (CP185) was “inactive”, the Potency (CP191) was “inactive” and the Potency (CP194) was “inactive”.

For `CC(C)(C)CC(C)(C)c1ccc(O)cc1`, the activity, negative = inhibition ([1]; parasite line A) was -18.1%, the Potency (3D7) was “inactive” and the Potency (7G8) was 12.6 µM (active). The Potency (AA1029) was “inactive”, the Potency (ATS189) was “inactive” and the Potency (ATS95) was “inactive”. The Potency (C2A) was “inactive”, the Potency (CP185) was “inactive” and the Potency (CP191) was “inactive”. The Potency (CP192) was “inactive” and the Potency (CP194) was “inactive”.

For `O=[N+]([O-])c1cc([As](=O)(O)O)ccc1O`, the Potency ([1]; parasite line A) was 3.98 µM (active), the Potency ([1]; parasite line B) was 3.16 µM (active) and the Potency (3D7) was 3.98 µM (active). For the same molecule, the Potency (7G8) was 3.98 µM (active), the Potency (AA1029) was 3.16 µM (active) and the Potency (AS120) was 3.16 µM (active). The Potency (CP191) was 3.16 µM (active).

With `Cc1ccc(-c2nc3ccc(C)cn3c2CC(=O)N(C)C)cc1` the activity, negative = inhibition ([1]; parasite line A) was -4.35%, the activity, negative = inhibition ([1]; parasite line B) was -1.84% and the Potency (3D7) was “inactive”. The Potency (7G8) was “inactive”, the Potency (AA1029) was “inactive” and the Potency (AS120) was “inactive”. For the same molecule, the Potency (ATS189) was “inactive”, the Potency (ATS95) was “inactive” and the Potency (C2A) was “inactive”. The Potency (CP185) was “inactive”, the Potency (CP192) was “inactive” and the Potency (CP194) was “inactive”.
